VP16 counter: Gal4-VP16 reporter inhibition counter-screen; Drosophila S2 Gal4-VP16 UAS-luciferase, luminescence, 20 h; Potency, µM (series often up to 53.6 µM), actives largely listed as inhibitors; actives 3.5% (n = 310,000); AID 2546;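 further: Gal4-VP16 expression switched on by copper sulfate through the metallothionein promoter; nearly all actives have a fitted effect of over 50% in size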
Luc counter: blocks Kinase-Glo luciferase, a counter-screen artifact; Q27757; AID 1379; Kinase-Glo luciferase, ATP luminescence, 8 min; actives 0.28% (n = 200,000); Potency, µM (doses to about 38.3 µM), hits mostly inhibitors; further: nearly all actives have a fitted effect of over 60% in size
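Recombinant Kinase-Glo luciferase, 10 uM ATP (linear range), luciferin; imidazole pH 7.2 / KCl / MgCl2 / Tween / BSA buffer; 8 min RT; luminescence.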
RORg inh: inhibitors of mouse ROR gamma transcriptional activity. P51450. Drosophila S2 Gal4-RORgamma UAS-luciferase reporter, 20 h. Potency, µM (highest dose often 53.6 µM), actives largely listed as inhibitors. actives 5.4% (n = 310,000); further: nearly all actives have a fitted effect of over 60% in size
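Luminescence from a UAS-regulated Photinus luciferase reporter in stably transfected Drosophila Schneider cells is measured; decreased signal marks ROR gamma inhibition. Fusion expression is induced by 700 uM copper sulfate for 20 hr.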
Hits are given with their value; 0 = inactive; ? = inconclusive; - = no result given. Rows were chosen to be rich in hits. Some 6.4% of all compounds tested hit in one or more screens of this group. The call rests on the fitted dose curve; in most records, active means well fitted curve in the direction sought with a large enough effect; inconclusive means small, poorly fitted or top-dose-only effect, or another doubt; inactive means no such curve, though single readings can be large; an effect the other way counts as inactive or inconclusive.

SMILES	VP16 counter	Luc counter	RORg inh
CSc1ccccc1NC(=O)c1ccccn1	1.26µM	0	0.447µM
CCC(Sc1nc(N)c(NC(=O)c2ccc(OC)cc2)c(=O)[nH]1)C(=O)O (centres undefined)	0	0	0
N#CC1=C(SCC(=O)NC23CC4CC(CC(C4)C2)C3)NC(=O)C(C#N)C12CCCCC2 (centres undefined)	15.8µM	0	?
Cc1cc(NC(=S)N(CCCN2CCOCC2)Cc2ccco2)ccc1Cl	?	0	?
CC(/C=N/n1c(-c2ccccn2)n[nH]c1=S)=C\c1ccccc1	0	-	3.55µM
CCOC(=O)CSc1nc2sc(C)c(C)c2c(=O)[nH]1	0	0	0
Oc1ccccc1C=Nc1cccc2ccccc12	0	-	0
Cc1cc(C)nc(-n2nc(C)cc2NC(=O)c2ccc3c(c2)OCO3)n1	0	0	0
CC1(C)C2CC=C(/C=N/NC(=S)NCCc3ccccc3)C1C2 (centres undefined)	7.1µM	0	2µM
CC1=NOC(=O)/C1=C/c1ccc(O)c(Cl)c1	16µM	-	11µM
Cc1ccccc1C(=O)Nc1ccccc1C(=O)N/N=C\c1ccco1	?	0	10µM
N#Cc1c(N)n[nH]c1-c1cc2c([nH]1)CCCC2	0	0	?
CC1CC(C)CN(C(=O)c2ccc(S(=O)(=O)N3CC(C)CC(C)C3)cc2)C1 (centres undefined)	0	-	0
Cc1cc(C)nc(SCc2ccc(C(=O)N/N=C/c3ccc(C(=O)O)cc3)cc2)n1	0	0	0
CCc1n[nH]c(=S)n1/N=C/C(C)=C\c1ccccc1	5.62µM	-	7.08µM
CCCCCc1nc2sc3c(c2c(=O)n1NC(=O)c1ccc([N+](=O)[O-])cc1)CC(C)(C)OC3	0	0	22µM
CCOc1ccc(CN2CCN(CCCc3ccccc3)CC2CCO)cc1 (centres undefined)	0	-	0
CCC1Oc2ccccc2N(CC(=O)NC2CCCCC2)C1=O (centres undefined)	0	-	0
COc1ccc(-c2oc3ccccc3c(=O)c2OCC(=O)O)cc1	0	0	0
COc1cc2c(cc1OC)C(c1ccc([N+](=O)[O-])cc1)NC(=O)C2 (centres undefined)	0	-	0
COC(=O)c1c(C)[nH]c(C(=O)OCc2ccc(F)cc2)c1C	0	-	0
COc1ccccc1NC(=O)CCCCCN1C(=O)c2cccc([N+](=O)[O-])c2C1=O	0	-	0
COc1cccc(C(=O)NNC2=C(C(=O)C(F)(F)F)CCC2)c1	?	-	5.6µM
COc1cccc(NC(=S)NCc2ccc3c(c2)cc(C)n3C)c1	?	0	4.5µM
CCNC(=O)COC(=O)c1cccc(Br)c1	0	-	0
SMILES	VP16 counter	Luc counter	RORg inh
CSc1ccc(S(=O)(=O)Nc2ccc(OCC(=O)N3CCOCC3)cc2)cc1	0	0	0
Cc1cc(C)cc(NC(=S)N2CCC(NC(=O)C3CC3)CC2)c1	0	-	0
COc1ccccc1NC(=O)C1CCN(C(=O)C2CC(=O)N(c3ccc(C)cc3)C2)CC1 (centres undefined)	0	-	0
COc1ccc(C(=O)Nc2ccnn2C2CCN(C(=O)C3CCOC3)CC2)cc1 (centres undefined)	0	-	0
CCCCC(=O)NC(=S)NNC(=O)CC#N	0	0	?
CCOC(=O)CN(C(=O)c1ccccc1[N+](=O)[O-])C(C)(C)C	0	-	0
